This is an account of results in PubChem BioAssay (NCI).

The panel holds about 83,000 compounds, 20% with a hit somewhere; the sample as a whole holds those more often.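 Plates (96-well) were seeded with cells, treated with compound at one concentration, and incubated for 48 hours before percent growth was determined.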 Unmarked numbers belong to inactive results. Calls of active or inactive are those of the source. Rule for the calls: active = growth percent below 10; inactive = the rest.

Test systems include T-47D breast; BT-549 breast; MDA-MB-435 melanoma; SW-620 colon; MCF7 breast; HCT-116 colon; HCC-2998 colon; KM12 colon.
Common to all, as to experiment: NCI-60 one-dose screen, 48 h (100 = growth as untreated, 0 = no growth, -100 = all killed)
Common to all, as to settings: 10 µM unless noted

For `O=C1CC[C@H](c2ccc(O)c3c2C(=O)[C@@H]2O[C@@H]2C3=O)c2cccc(O)c21`, the growth in the experiment with T-47D breast was -26.1% (active); in the experiment with BT-549 breast, 86.8%; in the experiment on MDA-MB-435 melanoma, 47.3%; with SW-620 colon, -41.3% (active); in the experiment with MCF7 breast, -31.5% (active); in the experiment on HCT-116 colon, 5.4% (active). Besides, the growth with HCC-2998 colon was 101%; in the experiment with KM12 colon, 85.1%.

As for `COc1cc(/C=C/c2cc(/C=C/c3ccc(O)c(OC)c3)n(-c3c(C)cccc3C)c(=O)n2)ccc1O`, the growth was -4.26% (active) in the experiment on T-47D breast; -18.1% (active) with BT-549 breast; 2.28% (active) in the experiment with MDA-MB-435 melanoma; 7.79% (active) in the experiment with SW-620 colon; 1.69% (active) in the experiment with MCF7 breast; 8.26% (active) in the experiment with HCT-116 colon. Further, the figures for the growth in the experiment with HCC-2998 colon and with KM12 colon were 24.1% and 11.6%, respectively.

On to `CN1CCN(CCCOc2cccc3nc(Nc4ccc(Cl)c(F)c4)ccc23)CC1`, for which the growth in the experiment on T-47D breast was 38.5%; with BT-549 breast, 80%; in the experiment with MDA-MB-435 melanoma it was 25.3%; in the experiment with SW-620 colon, -34.1% (active); with MCF7 breast it was -43.1% (active); in the experiment on HCT-116 colon, 31.6%. Besides, the growth is 55.2% with HCC-2998 colon and -34.7% (active) in the experiment on KM12 colon.

On to `COc1ccc(SC2c3cc(OC)c(OC)cc3Oc3nc(N)c(C#N)c(N)c32)cc1` (stereo not drawn), for which the growth was -41.9% (active) in the experiment on T-47D breast; -79.1% (active) in the experiment on BT-549 breast; -84.4% (active) in the experiment on MDA-MB-435 melanoma; -64.5% (active) with SW-620 colon; -58.9% (active) in the experiment on MCF7 breast; -88.6% (active) in the experiment on HCT-116 colon. The growth with HCC-2998 colon was -84.3% (active); with KM12 colon it was -79% (active).

Turning to `OCc1ccc(N2CCc3cccc(F)c3C2)cc1Cl`, the growth in the experiment on T-47D breast was 1.88% [0.1 µM] (active); in the experiment on BT-549 breast it was 114% [0.1 µM]; in the experiment on MDA-MB-435 melanoma it was 111% [0.1 µM]; in the experiment on SW-620 colon it was 34.5% [0.1 µM]; in the experiment with MCF7 breast it was 12.8% [0.1 µM]; in the experiment on HCT-116 colon, 18.1% [0.1 µM]. Besides, the values for the growth in the experiment on HCC-2998 colon and in the experiment on KM12 colon were 81% [0.1 µM] and 101% [0.1 µM], respectively.

For the molecule `Cc1ccc2oc(=O)cc(C3c4ccc([nH]4)C(c4cc(=O)oc5ccc(C)cc45)c4ccc([nH]4)C(c4cc(=O)oc5ccc(C)cc45)c4ccc([nH]4)C(c4cc(=O)oc5ccc(C)cc45)c4ccc3[nH]4)c2c1` (stereo not drawn), the growth was -28.5% (active) in the experiment on T-47D breast; -49.8% (active) in the experiment with BT-549 breast; -76.1% (active) in the experiment on MDA-MB-435 melanoma; -7.64% (active) in the experiment with SW-620 colon; -20.9% (active) in the experiment with MCF7 breast; -78.9% (active) in the experiment on HCT-116 colon. Further, the growth is -68.9% (active) in the experiment with HCC-2998 colon and -73.9% (active) in the experiment with KM12 colon.

In the case of `O=C(/C=C/c1ccccc1)c1ccc(O)c(CN2CCN(c3cc4c(cc3F)c(=O)c(C(=O)O)cn4C3CC3)CC2)c1`, the growth in the experiment with T-47D breast was 27.9%; with BT-549 breast, 28.2%; in the experiment with MDA-MB-435 melanoma, 18.6%; in the experiment on SW-620 colon it was 23.4%; in the experiment with MCF7 breast, 8% (active); with HCT-116 colon, 3.95% (active). Also, the growth is 41.2% in the experiment with HCC-2998 colon and 31.8% in the experiment with KM12 colon.

For `CC1=NN(c2nc(-c3ccc(Cl)cc3)c(C#N)c(N3CCOCC3)n2)C(=O)C1`, the growth is 93.3% in the experiment with T-47D breast; 66.1% in the experiment with BT-549 breast; 87.8% in the experiment on MDA-MB-435 melanoma; 85.2% in the experiment on SW-620 colon; 94.4% with MCF7 breast; 94.3% with HCT-116 colon. Besides, the growth with HCC-2998 colon is 98.5%; with KM12 colon it was 99.7%.

As to `COc1ccc(-c2cc(=O)c3c(OC)c4ccoc4cc3o2)cc1`, the growth in the experiment with T-47D breast is 87.2%; in the experiment with BT-549 breast, 113%; in the experiment on MDA-MB-435 melanoma, 89.6%; with SW-620 colon, 93.2%; in the experiment on MCF7 breast, 98%; in the experiment on HCT-116 colon, 98%. Further, the figures for the growth with HCC-2998 colon and with KM12 colon were 106% and 100%, respectively.

For the molecule `CN1CCN(c2nc(NCCCNc3ccnc4cc(Cl)ccc34)c3ccccc3n2)CC1`, the growth was 40.7% with T-47D breast; 74.5% with BT-549 breast; -22.4% (active) in the experiment on MDA-MB-435 melanoma; 15.7% with SW-620 colon; 29.9% with MCF7 breast; 37.3% in the experiment on HCT-116 colon. Moreover, the growth in the experiment on HCC-2998 colon was 37.2%; in the experiment with KM12 colon, 41.9%.

On to `O=C1/C(=C/c2ccc3c(c2)OCO3)SC(=S)N1CCc1ccc(O)cc1`, for which the growth with T-47D breast is 59.2%; with BT-549 breast, 96.6%; in the experiment with MDA-MB-435 melanoma, 94%; in the experiment on SW-620 colon, 111%; with MCF7 breast it was 112%; in the experiment on HCT-116 colon it was 101%. In addition, the growth with HCC-2998 colon was 103%; in the experiment on KM12 colon it was 86.3%.

On to `COc1ccc(/C=N/C2=C(C#N)C(c3ccc(N(C)C)cc3)c3ccc4ccccc4c3O2)cc1` (stereo not drawn), for which the growth was 72% with T-47D breast; 48.4% in the experiment on BT-549 breast; 4% (active) in the experiment on MDA-MB-435 melanoma; 46.1% in the experiment on SW-620 colon; 45% in the experiment on MCF7 breast; 43.4% with HCT-116 colon. Besides, the growth in the experiment with HCC-2998 colon was 96.3%; in the experiment with KM12 colon, 44.1%.

With `NC(CSC(c1ccccc1)(c1ccccc1)c1ccc(Cl)cc1)C(=O)O` (stereo not drawn), the growth in the experiment on T-47D breast was 23.7%; in the experiment on BT-549 breast, 27.1%; in the experiment with MDA-MB-435 melanoma it was -40.2% (active); in the experiment on SW-620 colon, 19.2%; in the experiment with MCF7 breast it was 8.48% (active); in the experiment on HCT-116 colon, 4.19% (active). The growth in the experiment on HCC-2998 colon was -36.3% (active); with KM12 colon it was 1.65% (active).

For `O=C1/C(=C/N2N=C(c3ccc4ccccc4c3)CC2c2ccccc2O)SC(=S)N1c1cccnc1` (stereo not drawn), the growth with T-47D breast is 44.5%; in the experiment on BT-549 breast it was 6.36% (active); in the experiment on MDA-MB-435 melanoma, -48.7% (active); with SW-620 colon it was 24%; with MCF7 breast, 17.3%; in the experiment with HCT-116 colon, 10.9%. The results for the growth in the experiment with HCC-2998 colon and in the experiment with KM12 colon were 28.5% and 18.2%, respectively.

Consider `Clc1ccc2c(NCCNc3nc(N4CCCCC4)nc4ccccc34)ccnc2c1`, for which the growth is -29.7% (active) with T-47D breast; 53.7% in the experiment on BT-549 breast; -66.4% (active) with MDA-MB-435 melanoma; -36.6% (active) in the experiment on SW-620 colon; 14.5% in the experiment with MCF7 breast; -25.4% (active) in the experiment with HCT-116 colon. In addition, the growth with HCC-2998 colon is 10.6%; in the experiment on KM12 colon, 7.18% (active).

`COc1cccc(C2=NN3C(C2)c2cc(Br)cc(OC)c2OC32CCN(Cc3ccccc3)CC2)c1` (stereo not drawn): the growth is 108% with T-47D breast; 110% in the experiment with BT-549 breast; 98.3% in the experiment with MDA-MB-435 melanoma; 96.3% in the experiment on SW-620 colon; 96.3% with MCF7 breast; 114% in the experiment on HCT-116 colon. Also, the growth was 99.2% with HCC-2998 colon and 103% in the experiment with KM12 colon.
